Screening data from PubChem BioAssay.
This is one part of a sample in which hits are shown more often than they occur.
Cruzain Triton: cruzain (T. cruzi) inhibition with detergent. AID 1478. Potency, µM, most hits filed as inhibitors. purified cruzain, Z-FR-AMC fluorescence, 0.01% Triton. P25779. actives 0.43% (n = 200,000); further: nearly all actives have a fitted effect of over 40% in size
Target sequence (P25779 123-467 limits assumed): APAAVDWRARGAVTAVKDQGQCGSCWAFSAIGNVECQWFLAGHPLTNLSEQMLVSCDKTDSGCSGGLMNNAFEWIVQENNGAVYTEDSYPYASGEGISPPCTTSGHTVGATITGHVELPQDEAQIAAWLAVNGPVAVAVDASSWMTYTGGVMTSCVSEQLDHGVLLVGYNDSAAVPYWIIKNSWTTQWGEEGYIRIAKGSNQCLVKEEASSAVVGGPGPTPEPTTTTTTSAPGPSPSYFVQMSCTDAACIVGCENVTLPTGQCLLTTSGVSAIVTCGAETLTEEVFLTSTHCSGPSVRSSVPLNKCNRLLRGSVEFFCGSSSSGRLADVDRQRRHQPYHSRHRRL
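Read-out: AMC fluorescence (360 nm excitation, 450 nm emission), four reads over 2 min, first-to-third difference used. Conditions: cruzain 1.5 nM, Z-FR-AMC 2 uM, pH 5.5 acetate, 5 mM DTT, 0.01% Triton X-100.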
NS1 inh: blocks influenza NS1 protein function; Potency, µM (doses to about 46.1 µM); actives 0.4% (n = 270,000); calls by dose curve; further: actives are rising curves; nearly all actives have a fitted effect of over 50% in size
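Read-out: OD600 growth recovery of NS1-expressing budding yeast. Cells grown overnight at 30C in -URA glucose medium, washed, resuspended and diluted 1:100 in 2% galactose assay medium, pH 6.0. Same strain lacking NS1 served as positive control.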
Cruzain inh noDet: blocks cruzain activity in detergent-free assay. P25779. purified cruzain, Z-FR-AMC fluorescence, no detergent. Potency, µM, hits mostly inhibitors. actives 2.3% (n = 200,000). AID 1476; further: nearly all actives have a fitted effect of over 40% in size
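Detergent-free condition (0.00005% Triton X-100) in acetate buffer pH 5.5 with DTT. 1.5 nM enzyme and compound were pre-mixed 15 min, then 2 uM Z-FR-AMC substrate added; reaction progress from fluorescence change between first and third reads (60 s).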
Numbers stand for hits; i = inactive; ? = inconclusive; nt = no result given; ! = not active in a repeat. Unless noted, the call rests on the fitted dose curve; in most records, active means well fitted curve in the direction sought with a large enough effect; inconclusive means small, poorly fitted or top-dose-only effect, or another doubt; inactive means no such curve, though single readings can be large; an effect the other way counts as inactive or inconclusive.

SMILES	Cruzain Triton	NS1 inh	Cruzain inh noDet
Cc1ccc(-c2nc(N)n(S(C)(=O)=O)n2)cc1	i	i	i
CCCN(CCC)c1nc(N)c(C#N)c(CC#N)c1C#N	i	i	i
O=C(Nc1nc2ccccc2s1)c1cc2c(s1)-c1ccccc1OC2	i	i	13µM
COc1cccc(-c2cc3nc(-c4ccccc4)cc(N4CCC5(CC4)OCCO5)n3n2)c1	28µM	i	i
COc1cc(/C=C/c2nc(C#N)c(NC(C)c3ccccc3)o2)cc(OC)c1OC (stereo not drawn)	i	nt	?
Cc1ccc(-n2nc3c(c2NC(=O)c2ccc4c(c2)OCO4)CSC3)cc1	i	i	16µM
O=C1NC(=O)c2cc(Nc3ccccc3)c(Nc3ccccc3)cc21	i	?	20µM
CCN(CC)c1nc2ccccc2nc1C(=O)Nc1cc(OC)c(OC)c(OC)c1	i	nt	?
Cc1cccc(NC(=O)CSc2nc3c(c(=O)[nH]2)CN(Cc2ccc4c(c2)OCO4)CC3)c1C	i	nt	i
O=C1OC2(c3cc(Br)c(O)c(Br)c3Oc3c2cc(Br)c(O)c3Br)c2c(Cl)c(Cl)c(Cl)c(Cl)c21	16µM	nt	?
Cc1ccc(CC(Cc2nc3ccccc3[nH]2)c2nc3ccccc3[nH]2)cc1 (stereo not drawn)	i	nt	i
CC(=O)c1cccc(Nc2nn(-c3ccc(OC(F)(F)F)cc3)nc2C(C)=O)c1	i	nt	i
COc1ccc(S(=O)(=O)c2c(Nc3ccc(C)cc3)sc(C(=O)c3ccc4c(c3)OCO4)c2N)cc1	i	nt	3.2µM
O=C1OCCN1C(=O)[C@H]1[C@H](c2ccc(Cl)cc2)C(c2ccccc2)=NN1c1ccc(Br)cc1	i	nt	11µM
O=S(=O)(c1ccc(Cl)cc1)N1CCN(c2nc(-c3cccs3)nc3ccccc23)CC1	i	i	10µM
O=C1NC(=O)c2cc(Nc3ccc(F)cc3)c(Nc3ccc(F)cc3)cc21	i	nt	i
COP(=O)(OC)c1nc(-c2cccc3ccccc23)oc1NCCc1ccccc1	25µM	i	?
O=C1C2C3c4ccccc4C(c4ccccc43)[C@@H]2C(=O)N1c1nc(-c2ccccc2)cs1 (stereo partly drawn)	i	i	13µM
COc1ccc(C)cc1S(=O)(=O)N(CC(=O)Nc1cccc([N+](=O)[O-])c1)c1ccc(C)c(C)c1	i	i	32µM
COC(=O)c1ccc(C(C(=O)NC2CCCCC2)N(CCc2ccccc2)C(=O)Cc2cccs2)cc1 (stereo not drawn)	i	i	13µM
CSc1ccc(CNC(=O)C2CCN(c3nnc(-n4cccc4CNc4ccc(C)cc4)s3)CC2)cc1	i	nt	i
Cc1ccc(N2CC(NC(=O)c3ccc(S(=O)(=O)N(C)C)cc3)CC2=O)cc1C (stereo not drawn)	i	nt	i
CC(Oc1ccccc1)C(=O)Nc1ccc(C(=O)OCc2cc(=O)n3ccsc3n2)cc1 (stereo not drawn)	i	nt	?
CN(C)C(=O)c1ccc(-c2nc(NCc3cccnc3)c3ccccc3n2)cc1	i	nt	i
COCc1c(Br)c(C)nc(OCC(=O)N/N=C/c2cc(C)n(-c3ccc([N+](=O)[O-])cc3)c2C)c1C#N	i	i	32µM
SMILES	Cruzain Triton	NS1 inh	Cruzain inh noDet
COc1ccccc1CCNC(=O)C(=O)NCC(c1ccco1)S(=O)(=O)c1ccc(C)cc1 (stereo not drawn)	i	nt	i
CC[C@@H]1C(c2ccccc2)=NN(c2ccc(Br)cc2)[C@H]1C(=O)N1CCOC1=O	i	nt	25µM
Cc1cc(C(=O)Nc2cnn(Cc3ccc(Cl)cc3Cl)c2)no1	i	i	i
CCNc1ncc2nc(C)c(=O)n(C3CC3)c2n1	i	nt	i
O=C(COC(=O)c1ccc(Cl)c(S(=O)(=O)N2CCN(c3ccc(F)cc3)CC2)c1)Nc1cccc(Cl)c1	i	i	13µM
CCOC(=O)c1cc(-c2ccccc2)sc1NC(=O)CC	i	i	i
CN(C)c1nc(N(C)C)nc(N(C)C)n1	i	?	i
C=CCOC(=O)N[C@H](c1ccccc1)C(C(C)=O)C(C)=O	i	nt	i
CC(C)Nc1nc(Cl)nc(Nc2ccccc2)n1	nt	i	nt
CN(C)c1ccc(-c2nn3c(-c4ccc(Cl)cc4Cl)nnc3s2)cc1	i	i	?
CC(C)c1ccc(NC(=O)Cn2cc(S(=O)(=O)N3CCN(c4ccccc4F)CC3)c3ccccc3c2=O)cc1	i	nt	7.9µM
Cc1ccc(NC(=O)Cn2cc(S(=O)(=O)N3CCN(c4ccccc4F)CC3)c3ccccc3c2=O)cc1F	i	nt	7.9µM
CC1CCN(S(=O)(=O)c2cn(CC(=O)Nc3cccc(C(F)(F)F)c3)c(=O)c3ccccc23)CC1	i	nt	?
CCOC(=O)c1cc(OC(=O)c2ccccc2C)n(-c2ccccc2)n1	i	nt	i
CS(=O)(=O)N1CCN(c2ccccc2NC(=O)c2ccc(Cl)cc2)CC1	i	i	i
COc1ccc(C(=O)COC(=O)c2cc(-c3cccs3)nc3ccccc23)cc1	i	nt	20µM
Cc1ccc2cc(C#N)c(SCC(=O)NCc3ccco3)nc2c1	i	i	?
Cc1cccc(NC(=O)c2ccc(F)c(S(=O)(=O)N3CCN(c4ccc(F)cc4)CC3)c2)c1	i	nt	?
COc1ccc(-c2cc(=O)oc3c4c(ccc23)OCN(Cc2ccccc2)C4)cc1	i	nt	25µM
COc1ccccc1Nc1nc(-c2ccc(F)cc2)c2c(n1)-c1ccccc1OC2	i	nt	10µM
COc1ccc(C(=O)/C=C/c2ccc(OC)cc2OC)c(O)c1	nt	i	nt
CCOC(=O)c1c(C)oc2nc(C)nc(N3CCN(c4ccc(C(C)=O)cc4)CC3)c12	i	nt	i
COC(=O)c1nn(-c2ccccc2)c(Cl)c1/C=N/OCc1ccc(Cl)cc1Cl	i	i	i
Cc1ccccc1Nc1sc(C(=O)c2ccc3c(c2)OCO3)c(N)c1S(=O)(=O)c1ccccc1	i	nt	7.9µM
Cc1ccc(C(=O)COC(=O)c2cc(-c3cccs3)nc3ccccc23)cc1	i	nt	?
SMILES	Cruzain Triton	NS1 inh	Cruzain inh noDet
CCCCC/C=C\C/C=C\C/C=C\CCCCCCC(=O)NCCc1ccc(O)c(O)c1	i	nt	i
Cc1ccc(NC(=O)CN2CCN(c3ccccc3F)CC2)cc1F	i	nt	i
CCOC(=O)c1cc(-c2ccccc2)sc1NC(=O)CCN1C(=O)c2ccccc2C1=O	i	i	?
O=C1OCCN1C(=O)[C@H]1[C@H](c2ccccc2)C(c2cccc(Cl)c2)=NN1c1ccc(Br)cc1	i	nt	13µM
CCCCNC(=O)CC1Nc2ccccc2NC1=O (stereo not drawn)	i	i	i
O=C(c1cc(-c2cccc(Cl)c2)on1)N1CCN(c2ccc(F)cc2)CC1	nt	i	nt
Cc1cc(C)c2nc3c(c([C@H](O)C4CCCCN4)c2c1)CC/C3=C/c1ccc(Cl)cc1 (stereo partly drawn)	i	i	i
Cc1cccc(C)c1Nc1oc(-c2ccccc2)nc1-c1ccccc1F	i	nt	i
Nc1cnn([C@@H]2O[C@H](CO)[C@@H](O)[C@H]2O)c(=O)n1	i	nt	i
